According to PubChem BioAssay AID588800 (Johns Hopkins Ion Channel Center, 2011):
Activity calls are given as the source filed them.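 Rule for the calls: active = peak inhibition of the KCNQ2 potassium channel above 30% at some tested dose, plus a fitted dose response curve; inactive = no inhibition at any dose, or no curve.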

Target: Potassium voltage-gated channel subfamily KQT member 2 (Rattus norvegicus) (UniProt O88943)
Test: rat KCNQ2 channel inhibition, SAR follow-up, selectivity assay for KCNK9 inhibitor project, cell-based, FluxOR thallium flux, CRC set 2 (AID 588800)
Settings: KCNQ2-expressing cells; series mostly up to 30 µM

Sequence of Potassium voltage-gated channel subfamily KQT member 2 (Rattus norvegicus) (O88943 whole entry, looked up): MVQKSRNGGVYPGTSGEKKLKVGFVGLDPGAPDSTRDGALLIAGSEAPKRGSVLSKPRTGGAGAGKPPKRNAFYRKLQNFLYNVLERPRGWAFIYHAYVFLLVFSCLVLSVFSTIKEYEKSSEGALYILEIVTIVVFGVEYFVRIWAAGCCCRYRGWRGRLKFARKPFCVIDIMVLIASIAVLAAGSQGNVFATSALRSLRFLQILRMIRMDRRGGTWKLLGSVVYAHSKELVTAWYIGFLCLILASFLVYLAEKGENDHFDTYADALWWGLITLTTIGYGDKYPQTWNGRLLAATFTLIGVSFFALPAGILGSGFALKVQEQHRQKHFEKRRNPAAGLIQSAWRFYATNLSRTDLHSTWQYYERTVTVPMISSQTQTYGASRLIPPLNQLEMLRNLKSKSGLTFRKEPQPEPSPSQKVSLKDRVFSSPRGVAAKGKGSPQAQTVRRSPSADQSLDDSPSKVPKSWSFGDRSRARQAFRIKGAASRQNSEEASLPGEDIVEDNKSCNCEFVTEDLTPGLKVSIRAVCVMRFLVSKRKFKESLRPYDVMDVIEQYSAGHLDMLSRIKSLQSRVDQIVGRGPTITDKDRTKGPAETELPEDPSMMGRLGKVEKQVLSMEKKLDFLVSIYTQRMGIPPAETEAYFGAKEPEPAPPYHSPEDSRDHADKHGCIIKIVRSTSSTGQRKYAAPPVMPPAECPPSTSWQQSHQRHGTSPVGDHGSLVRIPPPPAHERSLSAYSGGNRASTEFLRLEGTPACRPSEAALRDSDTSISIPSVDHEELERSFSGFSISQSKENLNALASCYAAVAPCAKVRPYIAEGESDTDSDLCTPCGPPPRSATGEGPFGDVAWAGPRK

outcome, inactive:
CCOc1ccccc1NC(=O)c1cccc(NC(=O)c2ccc(Cl)cc2)c1
COc1ccccc1C(=O)Nc1cccc(NC(=O)c2cccc(C)c2)c1
CCOc1ccccc1NC(=O)c1cccc(NC(=O)c2ccc(OC)cc2)c1
Cc1cccc(C(=O)Nc2cccc(NC(=O)c3ccccc3OCC(C)C)c2)c1
COc1ccccc1C(=O)Nc1cccc(NC(=O)c2ccccc2OC(F)(F)F)c1
O=C(Nc1cccc(NC(=O)c2cccc(F)c2)c1)c1ccccc1
CC(c1ccco1)n1c(-c2ccoc2)n[nH]c1=S (stereo unspecified)
O=C(Nc1cccc(NC(=O)c2ccc(F)cc2)c1)c1ccccc1
CCOc1ccccc1NC(=O)c1cccc(NC(=O)C2CC2)c1
Cc1cccc(C(=O)Nc2cccc(NC(=O)C3CCCCC3)c2)c1
O=C(Nc1cccc(NC(=O)c2ccccc2Cl)c1)c1ccccc1
CCOc1ccccc1NC(=O)c1cccc(NC(=O)C2CCOC2)c1 (stereo unspecified)
COc1ccc(C(=O)Nc2cccc(NC(=O)c3ccccc3)c2)cc1
CCOc1ccc(NC(=O)c2cccc(NC(=O)C3CCCC3)c2)cc1
O=C(Nc1cccc(NC(=O)c2cccc(Cl)c2)c1)c1ccccc1
Cc1cccc(C(=O)Nc2cccc(NC(=O)c3cccc(C(F)(F)F)c3)c2)c1
